In the library only some 2.2% were active in any assay of this set; here they are far more common.
H9c2 protect – myocardial damage modulation in H9c2 cells. H9c2 cardiomyocytes, H2O2 injury protection, ATPLite, 2 h. protection from H2O2 cell death, % at 20 µM. hit rate 0.63% among 360,000. AID 588492;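 active means compounds giving at least 50% protection of heart cells from peroxide-induced death in the single-dose screen, raw or plate-pattern-corrected value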;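 further: 0% = DMSO wells with peroxide and 100% = DMSO wells without peroxide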
ABCB6 inh MLPCN – inhibitors of human ABC transporter ABCB6; fluorescence ratio to DMSO, % at 10 µM; hit rate 0.19% among 360,000; Q9NP58; K562-ABCB6 porphyrin accumulation, flow cytometry, 1 h; active compounds read low;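 active means fluorescence ratio to DMSO below 75%, the collection mean minus 3 SD; inconclusive means too few cells collected in the well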;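 further: signal is porphyrin accumulated inside mitochondria; 100% equals median channel fluorescence of DMSO control wells; lower ratio means ABCB6 inhibition with less porphyrin fluorescence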
hiPSC survival – hiPSC single-cell survival enhancement; ATPlite luminescence; 100% = ROCK inhibitor wells, 0% = DMSO; survival enhancement, % at 20 µM; hit rate 0.044% among 360,000; in the data active means survival enhancement above about 18%;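 further: cells exposed to compounds for 16 hours before the ATP read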
beta cell repl – MIN6 beta-cell proliferation induction. MIN6 cells proliferation, ATPlite luminescence, 48 h; cells starved in 0.2% serum; 100% = growth in 10% serum. AID 2380. proliferation, % at 10 µM. hit rate 0.29% among 330,000;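 active means compounds whose signal lies at least 3.5 SD above the mean of all wells on their plate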;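 further: 0% = DMSO-treated cells in low-serum medium and 100% = 10% serum control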
Myeloid diff 2 – myeloid differentiation induction; ER-HoxA9 myeloid progenitors, lysozyme-GFP differentiation, flow cytometry; calls only at 10 µM; hit rate 1% among 360,000; AID 624256;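 active means normalized GFP-positive differentiation at or above the plate's own cutoff, the solvent-only control mean plus 3 SD; inconclusive means no clear call, values can overlap the other calls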;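 further: cells exposed to compound for four days before flow analysis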
Starred values were filed as active, the others as inactive; i = inactive; ? = inconclusive; · = not tested or not shown; + = active, no number.

SMILES	H9c2 protect	ABCB6 inh MLPCN	hiPSC survival	beta cell repl	Myeloid diff 2
Cc1cccc(C)c1NC(=O)C1(NC(=O)Cn2cccc([N+](=O)[O-])c2=O)CCCCC1	6	93	0	1	i
CN1CCN(C(=O)c2ccc3c(c2)N(Cc2ccc(Cl)cc2)C(=O)c2ccccc2S3=O)CC1 (centres undefined)	14	91	-2	-1	+
CC(=O)c1ccc(OC(=O)C(CCS(C)(=O)=O)N2C(=O)c3ccccc3C2=O)cc1 (centres undefined)	-4	88	-2	0	i
COc1ccc(-c2nnc3ccc(SCC(=O)Nc4nccs4)nn23)cc1OC	9	98	1	-2	i
O=C1CCC/C1=C\c1ccccc1	-2	102	-3	3	i
O=C(CCCN1C(=O)c2cccc3cccc(c23)C1=O)N1CCN(c2ccccc2O)CC1	67*	92	0	-1	i
COc1cccc(NC(=S)N(CCc2nc3cc(C)c(C)cc3[nH]2)Cc2cccnc2)c1	1	103	-1	-1	i
Cc1ccc(NC(=O)c2cc(=O)c3ccccc3o2)cc1S(=O)(=O)N1CCCCC1	16	90	0	0	i
COc1ccc(NC(=O)CN2C(=O)NC3(CCCCCCC3)C2=O)cc1	5	96	2	-1	i
CCc1c(C)nc(Nc2nc(C)c3ccc(OC)cc3n2)[nH]c1=O	66*	97	-2	-2	i
CCc1ccc(CN2C(=O)c3ccccc3C2C(=O)NCc2cccnc2)cc1 (centres undefined)	-2	94	0	2	i
CCOC(=O)c1cn(-c2ccc([N+](=O)[O-])cc2)c2cc(Cl)c([N+](=O)[O-])cc2c1=O	2	98	1	0	+
O=C(NCC1CCCO1)c1cccs1 (centres undefined)	3	101	-2	-1	+
CCOc1cc(/C=C(\C#N)C(=O)Nc2ccc(S(N)(=O)=O)cc2)ccc1OCCN1CCOCC1	56*	98	0	3	i
Cc1cc(C)cc(C(=O)N(c2ccccn2)C(C)c2ccco2)c1 (centres undefined)	8	100	1	0	i
O=C(COc1cccc(F)c1)Nc1nc(-c2ccccn2)cs1	59*	99	0	·	i
COc1ccc(CCN(/C=C2\Sc3ccccc3C2=O)C(C)=O)cc1OC	4	157	0	-2	+
O=C1C=CN(Cc2ccccc2)CC1	5	97	4	-1	i
COc1ccc(C2C(C#N)=C(C)NC3=C2C(=O)c2ccccc23)cc1 (centres undefined)	15	97	-1	-3	i
CCn1c2ccc(F)cc2c2nc3ccccc3nc21	-3	149	-2	0	+
Cc1ccc(S(=O)(=O)N2CCCCC2CCNC(=O)C(=O)NC2CCCC2)cc1 (centres undefined)	-1	100	0	-4	i
NNc1nc(C(F)(F)F)nc2ccccc12	3	101	0	-2	i
CCCCc1ccc(NC(=O)Nc2cnccn2)cc1	-12	98	0	-3	+
O=C(c1cccc(S(=O)(=O)NCc2ccccc2)c1)N1CCN(c2ccc(F)cc2)CC1	-2	91	2	-4	i
CCOC(=O)C1C(=O)C=C(c2ccc(C)cc2)CC1c1ccccc1 (centres undefined)	1	100	1	1	i
SMILES	H9c2 protect	ABCB6 inh MLPCN	hiPSC survival	beta cell repl	Myeloid diff 2
O=C(NCCc1ccccc1)c1cccc(NC(=O)C2CC2)c1	9	102	-1	·	+
CC(=O)c1c(N)nc2n(c1=O)CCCCC2	10	89	5	-3	i
CCn1cc([N+](=O)[O-])c(C(=O)N2CCCC2)n1	12	102	0	·	+
S=C(NCCN(C1CCCCC1)C1CCCC1)Nc1cccc(Cl)c1	-22	96	0	-6	+
CCOC(=O)C1CCN(C(=O)COc2ccc([N+](=O)[O-])cc2)CC1	12	96	-2	1	i
CCOc1ccc(CCNC(=O)c2cc3c(C)nccc3[nH]c2=O)cc1OCC	72*	97	0	6	i
